Test results as given in the supplement of paper PMC11732987, “Enantioselective OTUD7B fragment discovery through chemoproteomics screening and high-throughput optimisation” (Communications Chemistry, 2025).

How the values were obtained:
Test in all cases: log2 ratio of Biotin-Ahx-Ub-VS probe labelling (fragment/DMSO); higher = less target engagement (more negative = stronger competition), active = hit call of the paper (q ≤ 0.05, log2 ratio ≤ -1)
Conditions in all cases: compound concentration: 200 uM; treatment time: 3 h
[1] = biological target: T1, USP42 (UniProt Q9H9J4)
T1 sequence (whole entry): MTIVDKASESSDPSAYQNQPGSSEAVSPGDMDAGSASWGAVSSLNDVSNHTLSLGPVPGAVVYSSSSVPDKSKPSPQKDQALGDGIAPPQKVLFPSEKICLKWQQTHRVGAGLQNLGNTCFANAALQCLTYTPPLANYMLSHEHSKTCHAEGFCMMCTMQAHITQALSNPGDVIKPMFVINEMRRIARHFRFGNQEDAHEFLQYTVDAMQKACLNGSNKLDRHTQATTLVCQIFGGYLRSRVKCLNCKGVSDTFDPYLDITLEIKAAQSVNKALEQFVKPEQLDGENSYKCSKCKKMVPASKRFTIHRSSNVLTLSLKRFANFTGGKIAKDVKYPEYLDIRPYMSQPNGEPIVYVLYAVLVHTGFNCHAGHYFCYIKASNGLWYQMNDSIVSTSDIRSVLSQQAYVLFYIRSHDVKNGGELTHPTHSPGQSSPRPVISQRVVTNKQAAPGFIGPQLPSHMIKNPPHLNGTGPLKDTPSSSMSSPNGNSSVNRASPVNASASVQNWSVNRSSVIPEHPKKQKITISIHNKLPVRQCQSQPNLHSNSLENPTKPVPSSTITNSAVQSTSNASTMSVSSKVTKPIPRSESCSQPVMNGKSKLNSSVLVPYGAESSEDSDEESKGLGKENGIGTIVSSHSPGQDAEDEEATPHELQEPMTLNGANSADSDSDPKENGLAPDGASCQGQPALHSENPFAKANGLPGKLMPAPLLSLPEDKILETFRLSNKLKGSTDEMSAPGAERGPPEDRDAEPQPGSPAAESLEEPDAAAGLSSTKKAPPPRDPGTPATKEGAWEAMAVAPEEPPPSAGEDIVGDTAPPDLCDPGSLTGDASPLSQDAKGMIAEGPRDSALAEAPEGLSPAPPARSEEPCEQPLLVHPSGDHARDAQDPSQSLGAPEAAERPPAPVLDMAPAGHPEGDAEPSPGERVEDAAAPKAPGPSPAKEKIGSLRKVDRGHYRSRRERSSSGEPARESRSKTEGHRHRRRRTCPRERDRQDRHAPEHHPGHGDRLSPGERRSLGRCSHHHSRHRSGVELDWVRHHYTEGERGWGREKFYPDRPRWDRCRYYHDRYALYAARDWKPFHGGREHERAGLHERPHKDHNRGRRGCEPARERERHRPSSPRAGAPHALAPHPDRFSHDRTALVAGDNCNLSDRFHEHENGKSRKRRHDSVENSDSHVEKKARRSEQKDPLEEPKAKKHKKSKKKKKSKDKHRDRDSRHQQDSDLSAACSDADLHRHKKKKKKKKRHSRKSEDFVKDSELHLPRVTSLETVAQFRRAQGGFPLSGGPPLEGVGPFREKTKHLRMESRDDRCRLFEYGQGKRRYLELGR
Summary of the method: (§1)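 In triplicate, 495 µg of HEK293T lysate per sample was incubated with fragment at 200 µM or vehicle for 3 h. Biotin-Ahx-Ub-VS was then added to 0.5 µM final for 1 h, and labelled DUBs were captured with NeutrAvidin, digested with LysC and trypsin, and measured by diaPASEF LC-MS/MS. Data are average log2 fragment/vehicle ratios by unpaired t-test from global-median-normalised Spectronaut label-free quantities, restricted to proteins with ≥2 unique peptides.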

[2] = biological target: USP46 (UniProt P62068)
Summary of the method: as §1

[3] = biological target: T2, USP47 (UniProt Q96K76)
T2 sequence (whole entry): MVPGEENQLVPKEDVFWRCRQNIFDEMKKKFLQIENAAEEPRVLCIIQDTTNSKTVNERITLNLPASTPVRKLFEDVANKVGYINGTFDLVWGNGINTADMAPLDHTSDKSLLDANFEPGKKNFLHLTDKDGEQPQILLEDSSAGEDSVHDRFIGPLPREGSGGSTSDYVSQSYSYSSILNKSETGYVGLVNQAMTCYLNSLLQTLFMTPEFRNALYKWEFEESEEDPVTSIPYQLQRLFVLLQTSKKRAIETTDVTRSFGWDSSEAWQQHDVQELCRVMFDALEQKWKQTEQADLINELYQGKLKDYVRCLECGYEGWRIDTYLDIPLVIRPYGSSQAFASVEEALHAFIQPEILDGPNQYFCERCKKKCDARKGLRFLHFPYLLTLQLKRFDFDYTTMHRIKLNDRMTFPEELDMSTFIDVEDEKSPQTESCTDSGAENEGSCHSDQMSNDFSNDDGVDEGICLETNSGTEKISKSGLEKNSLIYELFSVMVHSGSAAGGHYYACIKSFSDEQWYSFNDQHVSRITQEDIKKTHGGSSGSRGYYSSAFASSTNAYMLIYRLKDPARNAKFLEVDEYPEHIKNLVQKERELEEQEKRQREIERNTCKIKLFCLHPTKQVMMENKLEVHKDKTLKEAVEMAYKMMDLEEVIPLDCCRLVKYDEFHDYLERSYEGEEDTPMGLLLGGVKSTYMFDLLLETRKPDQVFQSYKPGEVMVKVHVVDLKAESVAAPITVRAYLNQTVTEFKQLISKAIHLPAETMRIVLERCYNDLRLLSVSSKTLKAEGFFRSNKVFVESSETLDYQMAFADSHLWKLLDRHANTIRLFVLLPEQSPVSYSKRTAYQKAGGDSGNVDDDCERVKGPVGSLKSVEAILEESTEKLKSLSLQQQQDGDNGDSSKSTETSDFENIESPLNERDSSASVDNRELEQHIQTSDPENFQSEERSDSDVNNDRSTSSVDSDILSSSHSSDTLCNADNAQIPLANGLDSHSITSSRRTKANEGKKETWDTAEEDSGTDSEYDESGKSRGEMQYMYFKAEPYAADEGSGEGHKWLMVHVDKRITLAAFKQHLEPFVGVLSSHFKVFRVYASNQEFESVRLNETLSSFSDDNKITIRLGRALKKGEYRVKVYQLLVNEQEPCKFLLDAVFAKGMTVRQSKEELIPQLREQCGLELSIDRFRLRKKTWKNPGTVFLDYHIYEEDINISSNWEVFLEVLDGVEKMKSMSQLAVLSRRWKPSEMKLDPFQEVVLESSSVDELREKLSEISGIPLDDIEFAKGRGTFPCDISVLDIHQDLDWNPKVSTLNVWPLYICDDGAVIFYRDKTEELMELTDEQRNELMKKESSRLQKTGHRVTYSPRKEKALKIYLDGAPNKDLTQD
Summary of the method: as §1

[4] = biological target: T3, USP48 (UniProt Q86UV5)
T3 sequence (whole entry): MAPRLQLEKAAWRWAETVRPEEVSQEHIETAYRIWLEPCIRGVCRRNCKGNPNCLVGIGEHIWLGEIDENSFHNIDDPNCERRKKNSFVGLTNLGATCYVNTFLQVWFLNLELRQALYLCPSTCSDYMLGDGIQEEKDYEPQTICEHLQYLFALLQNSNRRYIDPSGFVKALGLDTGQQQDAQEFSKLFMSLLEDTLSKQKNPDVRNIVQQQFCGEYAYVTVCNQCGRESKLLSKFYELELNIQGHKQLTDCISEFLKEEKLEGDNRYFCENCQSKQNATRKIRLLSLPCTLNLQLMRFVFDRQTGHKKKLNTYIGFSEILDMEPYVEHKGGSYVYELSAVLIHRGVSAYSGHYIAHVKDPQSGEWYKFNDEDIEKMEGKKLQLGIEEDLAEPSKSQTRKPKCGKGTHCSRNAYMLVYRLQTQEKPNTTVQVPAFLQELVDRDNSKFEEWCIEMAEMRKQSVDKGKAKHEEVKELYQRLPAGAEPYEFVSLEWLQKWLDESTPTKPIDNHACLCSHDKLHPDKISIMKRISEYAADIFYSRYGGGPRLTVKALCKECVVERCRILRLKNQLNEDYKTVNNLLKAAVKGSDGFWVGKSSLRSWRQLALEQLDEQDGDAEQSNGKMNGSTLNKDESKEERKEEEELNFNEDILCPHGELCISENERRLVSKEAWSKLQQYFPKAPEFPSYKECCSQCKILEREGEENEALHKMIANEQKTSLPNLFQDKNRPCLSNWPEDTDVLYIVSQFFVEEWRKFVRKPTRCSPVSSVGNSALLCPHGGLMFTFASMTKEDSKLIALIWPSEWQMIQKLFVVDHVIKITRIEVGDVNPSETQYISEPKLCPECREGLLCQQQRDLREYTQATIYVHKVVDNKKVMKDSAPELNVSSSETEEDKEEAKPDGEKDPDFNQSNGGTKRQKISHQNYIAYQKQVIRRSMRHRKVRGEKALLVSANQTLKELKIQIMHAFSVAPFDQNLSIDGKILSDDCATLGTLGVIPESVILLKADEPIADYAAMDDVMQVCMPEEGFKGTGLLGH
Summary of the method: as §1

[5] = biological target: T4, USP5 (UniProt P45974)
T4 sequence (whole entry): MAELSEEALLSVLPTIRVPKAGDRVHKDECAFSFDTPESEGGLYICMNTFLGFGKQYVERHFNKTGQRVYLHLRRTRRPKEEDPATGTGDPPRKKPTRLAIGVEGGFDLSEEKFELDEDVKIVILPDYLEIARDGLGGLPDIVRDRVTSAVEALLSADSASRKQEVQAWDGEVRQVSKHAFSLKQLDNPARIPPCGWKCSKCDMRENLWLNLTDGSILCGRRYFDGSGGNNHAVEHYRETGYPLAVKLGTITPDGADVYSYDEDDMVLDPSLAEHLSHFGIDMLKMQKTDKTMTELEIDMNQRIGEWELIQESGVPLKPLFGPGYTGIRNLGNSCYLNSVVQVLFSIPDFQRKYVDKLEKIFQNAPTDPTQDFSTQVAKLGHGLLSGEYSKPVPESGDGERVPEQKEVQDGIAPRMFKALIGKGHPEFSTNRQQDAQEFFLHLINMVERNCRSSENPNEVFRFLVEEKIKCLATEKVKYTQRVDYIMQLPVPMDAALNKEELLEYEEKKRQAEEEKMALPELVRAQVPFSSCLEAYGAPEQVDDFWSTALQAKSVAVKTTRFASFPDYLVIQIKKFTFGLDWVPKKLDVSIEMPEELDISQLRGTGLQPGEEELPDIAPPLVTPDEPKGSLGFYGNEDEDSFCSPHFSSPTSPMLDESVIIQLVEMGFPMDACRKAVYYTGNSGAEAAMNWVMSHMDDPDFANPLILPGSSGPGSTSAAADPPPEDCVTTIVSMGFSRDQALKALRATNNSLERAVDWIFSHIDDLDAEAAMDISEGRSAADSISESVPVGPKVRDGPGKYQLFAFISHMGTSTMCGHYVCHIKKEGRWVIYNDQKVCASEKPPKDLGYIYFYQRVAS
Summary of the method: as §1

[6] = biological target: USP54 (UniProt Q70EL1)
Summary of the method: as §1

[7] = biological target: USP7 (UniProt Q93009)
Summary of the method: as §1

[8] = biological target: T5, USP8 (UniProt P40818)
T5 sequence (whole entry): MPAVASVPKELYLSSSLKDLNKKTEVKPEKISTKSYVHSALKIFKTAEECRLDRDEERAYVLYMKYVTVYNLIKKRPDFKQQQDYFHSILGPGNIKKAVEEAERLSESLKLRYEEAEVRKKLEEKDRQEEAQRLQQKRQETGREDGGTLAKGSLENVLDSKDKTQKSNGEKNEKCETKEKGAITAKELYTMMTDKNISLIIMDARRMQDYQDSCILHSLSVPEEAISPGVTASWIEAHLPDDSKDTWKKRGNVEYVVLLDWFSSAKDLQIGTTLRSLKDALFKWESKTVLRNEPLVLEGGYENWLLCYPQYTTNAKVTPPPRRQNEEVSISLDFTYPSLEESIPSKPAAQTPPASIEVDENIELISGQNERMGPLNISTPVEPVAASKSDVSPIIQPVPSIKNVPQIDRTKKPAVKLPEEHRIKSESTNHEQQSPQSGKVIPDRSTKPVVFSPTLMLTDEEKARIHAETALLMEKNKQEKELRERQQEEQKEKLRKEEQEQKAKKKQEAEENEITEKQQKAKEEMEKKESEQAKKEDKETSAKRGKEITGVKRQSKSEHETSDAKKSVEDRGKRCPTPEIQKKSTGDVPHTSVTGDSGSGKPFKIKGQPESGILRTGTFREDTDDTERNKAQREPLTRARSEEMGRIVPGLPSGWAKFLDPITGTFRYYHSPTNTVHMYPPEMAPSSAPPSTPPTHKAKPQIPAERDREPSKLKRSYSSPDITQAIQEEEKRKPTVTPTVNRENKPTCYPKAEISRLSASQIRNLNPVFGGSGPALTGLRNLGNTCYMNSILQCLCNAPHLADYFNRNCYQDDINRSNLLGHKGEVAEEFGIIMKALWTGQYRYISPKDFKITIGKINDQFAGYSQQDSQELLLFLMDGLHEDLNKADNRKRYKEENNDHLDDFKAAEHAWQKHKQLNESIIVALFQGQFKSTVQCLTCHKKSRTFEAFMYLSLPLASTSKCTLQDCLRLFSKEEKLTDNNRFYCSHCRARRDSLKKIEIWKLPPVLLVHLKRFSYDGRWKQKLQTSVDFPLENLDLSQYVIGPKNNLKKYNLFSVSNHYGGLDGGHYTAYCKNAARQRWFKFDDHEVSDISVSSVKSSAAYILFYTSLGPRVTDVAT
Summary of the method: as §1

Measured: log2 ratio of Biotin-Ahx-Ub-VS probe labelling

USP7, sequence (Q93009 whole entry, looked up): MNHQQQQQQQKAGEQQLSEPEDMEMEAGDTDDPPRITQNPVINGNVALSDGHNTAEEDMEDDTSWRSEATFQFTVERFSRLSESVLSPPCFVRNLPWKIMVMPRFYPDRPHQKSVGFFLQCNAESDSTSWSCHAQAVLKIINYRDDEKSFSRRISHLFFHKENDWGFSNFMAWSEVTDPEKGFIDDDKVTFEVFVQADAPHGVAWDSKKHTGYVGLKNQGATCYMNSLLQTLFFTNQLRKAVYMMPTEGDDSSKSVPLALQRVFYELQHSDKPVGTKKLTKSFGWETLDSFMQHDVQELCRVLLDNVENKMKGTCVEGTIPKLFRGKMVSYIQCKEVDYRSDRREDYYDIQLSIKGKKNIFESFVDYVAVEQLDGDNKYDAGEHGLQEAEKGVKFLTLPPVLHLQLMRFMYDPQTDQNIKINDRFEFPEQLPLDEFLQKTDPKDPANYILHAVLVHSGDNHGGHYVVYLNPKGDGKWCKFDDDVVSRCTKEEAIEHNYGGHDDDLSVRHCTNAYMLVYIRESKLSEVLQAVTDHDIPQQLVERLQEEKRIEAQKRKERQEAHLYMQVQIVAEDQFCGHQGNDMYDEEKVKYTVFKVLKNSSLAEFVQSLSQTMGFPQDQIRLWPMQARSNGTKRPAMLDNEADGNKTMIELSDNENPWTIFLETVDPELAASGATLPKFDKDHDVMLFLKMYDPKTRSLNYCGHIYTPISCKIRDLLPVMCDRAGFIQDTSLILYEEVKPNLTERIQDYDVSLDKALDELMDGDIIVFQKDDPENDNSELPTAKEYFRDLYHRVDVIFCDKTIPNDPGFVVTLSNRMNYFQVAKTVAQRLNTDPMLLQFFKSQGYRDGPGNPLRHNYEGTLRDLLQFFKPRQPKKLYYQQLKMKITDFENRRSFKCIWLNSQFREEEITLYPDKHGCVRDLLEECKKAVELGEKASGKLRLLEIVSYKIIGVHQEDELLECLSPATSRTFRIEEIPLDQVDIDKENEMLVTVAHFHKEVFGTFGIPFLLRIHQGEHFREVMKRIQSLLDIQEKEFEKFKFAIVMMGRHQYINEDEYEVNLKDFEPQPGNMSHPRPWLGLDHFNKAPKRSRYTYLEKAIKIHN
USP46, sequence (P62068 whole entry): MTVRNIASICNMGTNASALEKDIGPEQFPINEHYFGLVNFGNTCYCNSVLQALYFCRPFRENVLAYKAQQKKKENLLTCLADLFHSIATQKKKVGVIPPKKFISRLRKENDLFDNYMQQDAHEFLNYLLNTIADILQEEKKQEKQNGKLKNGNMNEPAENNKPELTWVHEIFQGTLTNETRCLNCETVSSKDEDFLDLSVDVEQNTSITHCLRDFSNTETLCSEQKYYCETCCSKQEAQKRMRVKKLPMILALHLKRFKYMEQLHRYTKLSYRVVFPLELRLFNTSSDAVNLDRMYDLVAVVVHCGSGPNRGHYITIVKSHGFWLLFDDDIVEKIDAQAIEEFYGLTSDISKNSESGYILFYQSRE
USP54, sequence (Q70EL1 whole entry): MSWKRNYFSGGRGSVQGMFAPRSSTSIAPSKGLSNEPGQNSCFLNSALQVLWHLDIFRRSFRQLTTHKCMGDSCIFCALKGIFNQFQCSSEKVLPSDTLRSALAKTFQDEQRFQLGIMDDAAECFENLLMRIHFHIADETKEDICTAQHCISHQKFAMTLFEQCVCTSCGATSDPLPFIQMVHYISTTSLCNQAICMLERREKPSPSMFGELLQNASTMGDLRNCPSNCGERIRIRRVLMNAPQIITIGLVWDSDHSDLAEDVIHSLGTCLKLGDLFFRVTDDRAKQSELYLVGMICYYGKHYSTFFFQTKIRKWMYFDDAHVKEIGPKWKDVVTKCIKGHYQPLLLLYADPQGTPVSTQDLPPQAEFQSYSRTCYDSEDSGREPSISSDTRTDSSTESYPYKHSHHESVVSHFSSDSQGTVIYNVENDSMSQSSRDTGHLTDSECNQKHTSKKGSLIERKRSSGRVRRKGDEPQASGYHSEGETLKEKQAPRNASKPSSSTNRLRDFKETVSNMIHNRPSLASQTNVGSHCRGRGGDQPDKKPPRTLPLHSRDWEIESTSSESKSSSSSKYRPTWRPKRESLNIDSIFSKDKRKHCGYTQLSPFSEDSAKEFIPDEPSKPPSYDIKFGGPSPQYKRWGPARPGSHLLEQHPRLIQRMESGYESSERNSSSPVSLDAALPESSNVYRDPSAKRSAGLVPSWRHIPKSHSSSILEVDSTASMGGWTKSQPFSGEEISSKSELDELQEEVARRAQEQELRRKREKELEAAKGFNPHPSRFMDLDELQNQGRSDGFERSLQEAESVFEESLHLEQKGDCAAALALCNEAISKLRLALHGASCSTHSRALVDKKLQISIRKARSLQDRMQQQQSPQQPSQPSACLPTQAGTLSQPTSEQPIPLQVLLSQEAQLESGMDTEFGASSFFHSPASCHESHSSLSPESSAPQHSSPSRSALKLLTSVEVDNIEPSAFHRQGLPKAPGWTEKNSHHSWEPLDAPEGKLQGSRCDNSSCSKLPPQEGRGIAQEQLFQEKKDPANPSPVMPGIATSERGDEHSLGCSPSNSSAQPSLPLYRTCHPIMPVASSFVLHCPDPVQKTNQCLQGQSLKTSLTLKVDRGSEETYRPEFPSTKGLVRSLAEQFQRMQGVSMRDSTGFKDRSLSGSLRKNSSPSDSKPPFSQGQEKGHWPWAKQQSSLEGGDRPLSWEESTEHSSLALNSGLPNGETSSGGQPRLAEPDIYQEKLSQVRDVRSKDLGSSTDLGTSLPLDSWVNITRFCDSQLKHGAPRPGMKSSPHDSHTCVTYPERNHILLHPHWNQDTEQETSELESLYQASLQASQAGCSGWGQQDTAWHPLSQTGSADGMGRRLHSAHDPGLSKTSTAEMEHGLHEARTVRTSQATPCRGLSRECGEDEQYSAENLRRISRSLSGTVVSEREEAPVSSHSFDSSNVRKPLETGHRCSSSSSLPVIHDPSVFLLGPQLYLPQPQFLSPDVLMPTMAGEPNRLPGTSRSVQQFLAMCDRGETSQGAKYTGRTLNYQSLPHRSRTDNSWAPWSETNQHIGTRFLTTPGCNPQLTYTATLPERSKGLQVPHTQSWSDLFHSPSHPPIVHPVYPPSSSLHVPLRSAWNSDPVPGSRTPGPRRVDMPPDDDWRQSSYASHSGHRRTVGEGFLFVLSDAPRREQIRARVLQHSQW

CN(C(=O)CCl)c1nc2ccccc2s1
inactive: [1] 0.236 | [2] -0.305 | [3] -0.107 | [4] -0.574 | [5] -0.191 | [6] -0.996 | [7] -0.566 | [8] -0.0186
